This is an account of results in the supplement of paper PMC7411054.

Common to all, as to settings: treatment time: 24 h
The test system of experiment [1] is A549-ACTB-RAB5A. In words: lowest phenotypically active concentration; higher = less potent. In a few lines: (§1)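 Live-cell features were measured per well and normalised to solvent control wells after fifteen gene-edited A549, HepG2 and WPMY1 reporter lines had been treated for 24 h at 0.3, 1, 3 or 9 µM in four wells each. A condition was deviating when ≥3 of 4 wells sat beyond the 95th percentile of control Euclidean distances. It was reproducible when the median replicate Pearson correlation exceeded the 95th percentile of non-replicates. Phenotypic activity demanded both.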

Experiment [2] deals with A549-CANX-COX4. The description is as above. In a few lines:
as §1

Experiment [3] relates to A549-GM130-SQSTM1. The experiment is described as above. The method in brief:
as §1

Experiment [4] relates to A549-TP53BP1-CLTA. Described as above. In a few lines: as §1
The test system of experiment [5] is A549-TUBA1B-RELA. The experiment is described as above. In a few lines: as §1
Experiment [6] deals with HepG2-TP53BP1-CLTA. The experiment is described as above. In a few lines:
as §1

Experiment [7] deals with A549-ACTB-RAB5A. Nature of the experiment: phenotypically active (imaging signature differs from DMSO and reproducible) at any of 0.3-9 uM (binary (1 = active, 0 = inactive)); higher = active. In a few lines: as §1
Experiment [8] deals with A549-CANX-COX4. The experiment is described as above. In a few lines: as §1
The test system of experiment [9] is A549-GM130-SQSTM1. Described as above. In a few lines: as §1
Experiment [10] relates to A549-TP53BP1-CLTA. The experiment is described as above. The method in brief: as §1
For experiment [11], the system named is A549-TUBA1B-RELA. The description is as above. The method in brief:
as §1

A further experiment has as its system HepG2-ACTB-RAB5A. The experiment is described as above. The method in brief:
as §1

Another experiment deals with HepG2-CANX-COX4. Described as above. In a few lines:
as §1

The next experiment relates to HepG2-GM130-SQSTM1. The description is as above. The method in brief:
as §1

For experiment [12], the system named is HepG2-TP53BP1-CLTA. The description is as above. In a few lines: as §1
A further experiment deals with HepG2-TUBA1B-RELA. The description is as above. The method in brief: as §1
The subject of the next experiment is WPMY1-CANX-COX4. The experiment is described as above. In a few lines: as §1
The subject of the next experiment is WPMY1-GM130-SQSTM1. Described as above. The method in brief:
as §1

The test system of the next experiment is WPMY1-TP53BP1-CLTA. Described as above. The method in brief:
as §1

A further experiment has as its system WPMY1-TUBA1B-RELA. The experiment is described as above. In a few lines:
as §1

Molecules are shown by their SMILES. Counter-ions that a name gives are not always drawn.

For the compound `COc1ccc(S(=O)(=O)N(C(C)=O)c2ccccc2/C=C/c2cc[n+]([O-])cc2)cc1`, the “lowest phenotypically active concentration” value with A549-ACTB-RAB5A [1] is 1 µM; with A549-CANX-COX4 [2] it was 3 µM; with A549-GM130-SQSTM1 [3], not above 0.3 µM; with A549-TP53BP1-CLTA [4], 3 µM; in the experiment on A549-TUBA1B-RELA [5], not above 0.3 µM; in the experiment with HepG2-TP53BP1-CLTA [6], 3 µM. In addition, the phenotypically active in the experiment on A549-ACTB-RAB5A [7], in the experiment with A549-CANX-COX4 [8], in the experiment on A549-GM130-SQSTM1 [9], in the experiment with A549-TP53BP1-CLTA [10], in the experiment on A549-TUBA1B-RELA [11] and in the experiment with HepG2-ACTB-RAB5A was 1 (active) each time. The phenotypically active in the experiment with HepG2-CANX-COX4, with HepG2-GM130-SQSTM1, in the experiment on HepG2-TP53BP1-CLTA [12], in the experiment with HepG2-TUBA1B-RELA, in the experiment on WPMY1-CANX-COX4 and in the experiment on WPMY1-GM130-SQSTM1 was 1 (active) in each case. Moreover, the phenotypically active in the experiment on WPMY1-TP53BP1-CLTA and in the experiment with WPMY1-TUBA1B-RELA was 1 (active) throughout.
In the case of `CCN(CCO)CCCOc1ccc2c(Nc3cc(CC(=O)Nc4cccc(F)c4)n[nH]3)ncnc2c1` [barasertib-HQPA], the “lowest phenotypically active concentration” value with A549-ACTB-RAB5A [1], in the experiment with A549-CANX-COX4 [2], in the experiment on A549-GM130-SQSTM1 [3], with A549-TP53BP1-CLTA [4], with A549-TUBA1B-RELA [5] and in the experiment on HepG2-TP53BP1-CLTA [6] was not above 0.3 µM each time. Besides, the phenotypically active in the experiment on A549-ACTB-RAB5A [7], in the experiment on A549-CANX-COX4 [8], in the experiment on A549-GM130-SQSTM1 [9], in the experiment on A549-TP53BP1-CLTA [10], with A549-TUBA1B-RELA [11] and in the experiment on HepG2-ACTB-RAB5A was 1 (active) each time. The phenotypically active with HepG2-CANX-COX4, with HepG2-GM130-SQSTM1, with HepG2-TP53BP1-CLTA [12], in the experiment with HepG2-TUBA1B-RELA, in the experiment on WPMY1-CANX-COX4 and in the experiment on WPMY1-GM130-SQSTM1 was 1 (active) each time. Also, the phenotypically active in the experiment on WPMY1-TP53BP1-CLTA and in the experiment with WPMY1-TUBA1B-RELA was 1 (active) throughout.
In the case of `COc1cc2c(cc1-c1c(C)noc1C)ncc1[nH]c(=O)n([C@H](C)c3ccccn3)c12` [I-BET 151 dihydrochloride], the “lowest phenotypically active concentration” value in the experiment with A549-ACTB-RAB5A [1] is 1 µM; with A549-CANX-COX4 [2], 3 µM; in the experiment with A549-GM130-SQSTM1 [3] it was 1 µM; with A549-TP53BP1-CLTA [4], 3 µM; in the experiment on A549-TUBA1B-RELA [5] it was 1 µM; in the experiment on HepG2-TP53BP1-CLTA [6], 3 µM. Also, the phenotypically active in the experiment on A549-ACTB-RAB5A [7], in the experiment with A549-CANX-COX4 [8], in the experiment with A549-GM130-SQSTM1 [9], in the experiment on A549-TP53BP1-CLTA [10], in the experiment with A549-TUBA1B-RELA [11] and with HepG2-ACTB-RAB5A was 1 (active) in each case. Besides, the phenotypically active in the experiment on HepG2-CANX-COX4, in the experiment on HepG2-GM130-SQSTM1, in the experiment on HepG2-TP53BP1-CLTA [12], in the experiment with HepG2-TUBA1B-RELA, in the experiment on WPMY1-CANX-COX4 and with WPMY1-GM130-SQSTM1 was 1 (active) each time. The phenotypically active in the experiment with WPMY1-TP53BP1-CLTA and with WPMY1-TUBA1B-RELA was 1 (active) in each case.
Regarding `Cn1cc(-c2[nH]c3cc(NC(=O)[C@H](N)C4CCCCC4)cc4c3c2C=NNC4=O)cn1`, the “lowest phenotypically active concentration” value was found to be 9 µM in the experiment with A549-ACTB-RAB5A [1]; 9 µM in the experiment with A549-CANX-COX4 [2]; 9 µM with A549-GM130-SQSTM1 [3]; 3 µM in the experiment on A549-TP53BP1-CLTA [4]; 9 µM with A549-TUBA1B-RELA [5]; 3 µM in the experiment with HepG2-TP53BP1-CLTA [6]. Also, the phenotypically active with A549-ACTB-RAB5A [7], with A549-CANX-COX4 [8], in the experiment with A549-GM130-SQSTM1 [9], in the experiment on A549-TP53BP1-CLTA [10], in the experiment on A549-TUBA1B-RELA [11] and in the experiment on HepG2-ACTB-RAB5A was 1 (active) in each case. Further, the phenotypically active with HepG2-CANX-COX4, with HepG2-GM130-SQSTM1, in the experiment on HepG2-TP53BP1-CLTA [12], with HepG2-TUBA1B-RELA, with WPMY1-CANX-COX4 and in the experiment on WPMY1-GM130-SQSTM1 was 1 (active) each time. Also, the phenotypically active with WPMY1-TP53BP1-CLTA and in the experiment on WPMY1-TUBA1B-RELA was 1 (active) throughout.
As for `Cc1ccc(C(=O)N(CCCN)[C@@H](c2oc3cc(Cl)ccc3c(=O)c2Cc2ccccc2)C(C)C)cc1`, the “lowest phenotypically active concentration” value in the experiment with A549-ACTB-RAB5A [1], in the experiment with A549-CANX-COX4 [2], with A549-GM130-SQSTM1 [3], with A549-TP53BP1-CLTA [4], in the experiment on A549-TUBA1B-RELA [5] and in the experiment with HepG2-TP53BP1-CLTA [6] was not above 0.3 µM each time. The phenotypically active in the experiment with A549-ACTB-RAB5A [7], with A549-CANX-COX4 [8], in the experiment on A549-GM130-SQSTM1 [9], in the experiment with A549-TP53BP1-CLTA [10], in the experiment with A549-TUBA1B-RELA [11] and in the experiment on HepG2-ACTB-RAB5A was 1 (active) throughout. The phenotypically active with HepG2-CANX-COX4, in the experiment with HepG2-GM130-SQSTM1, in the experiment on HepG2-TP53BP1-CLTA [12], in the experiment on HepG2-TUBA1B-RELA, in the experiment on WPMY1-CANX-COX4 and in the experiment on WPMY1-GM130-SQSTM1 was 1 (active) throughout. Moreover, the phenotypically active in the experiment on WPMY1-TP53BP1-CLTA and in the experiment with WPMY1-TUBA1B-RELA was 1 (active) in each case.
